Source: PubChem BioAssay (Tox21)
“And” between values parts separate entries of the source, which are not always exact repeats. Equal entries are not always repeated. Results filed as inconclusive are left out. The source made the active and inactive calls. Unless noted, the call rests on the fitted dose curve; in most records, active means well fitted curve in the direction sought with a large enough effect in the repeat runs; inconclusive means weak or mixed curves; inactive means no such curve, though single readings can be large; an effect the other way counts as inactive or inconclusive.

Tests used:
[1] = target: Retinoic acid receptor RXR-alpha (Homo sapiens) (UniProt P19793); assay: qHTS assay to identify small molecule agonists of the RXR signaling pathway (AID 1159527; calls by dose curve; further: nearly all actives have a fitted effect of over 35% in size)
Chain of Retinoic acid receptor RXR-alpha (Homo sapiens) (P19793 whole entry, looked up): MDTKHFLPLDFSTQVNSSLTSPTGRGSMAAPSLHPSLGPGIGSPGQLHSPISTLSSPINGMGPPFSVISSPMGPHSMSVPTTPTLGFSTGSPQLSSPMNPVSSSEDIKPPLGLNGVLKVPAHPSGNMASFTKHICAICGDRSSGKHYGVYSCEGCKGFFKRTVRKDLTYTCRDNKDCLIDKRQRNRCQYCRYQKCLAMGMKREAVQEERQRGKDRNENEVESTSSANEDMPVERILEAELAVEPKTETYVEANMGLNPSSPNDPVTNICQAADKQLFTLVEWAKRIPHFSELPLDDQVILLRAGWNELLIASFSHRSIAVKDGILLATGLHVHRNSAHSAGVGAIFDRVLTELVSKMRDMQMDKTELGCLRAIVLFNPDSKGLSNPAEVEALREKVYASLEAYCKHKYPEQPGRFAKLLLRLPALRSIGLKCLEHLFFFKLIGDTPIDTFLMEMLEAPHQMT
In short: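 qHTS of the Tox21 10K library in GeneBLAzer RXR-alpha HEK 293T cells carrying a beta-lactamase reporter […]; 16 hr treatment, 9-cis retinoic acid as agonist control, FRET read-out.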

[2] = qHTS assay to identify small molecule agonists of the RXR signaling pathway - cell viability counter screen (AID 1159529); further: series mostly up to about 77 µM; nearly all actives have a fitted effect of over 50% in size
In short: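 Cell viability is measured by CellTiter-Glo luminescence, 30 min at room temperature, in wells already read for beta-lactamase. Engineered HEK 293T cells (RXR-alpha-UAS-bla) are dosed 16 hr at 37 C. Tetraoctyl ammonium bromide serves as positive control.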

[3] = qHTS assay to identify small molecule antagonists of the retinoid acid receptor (RAR) signaling pathway - cell viability counter screen (AID 1159551); further: nearly all actives have a fitted effect of over 35% in size
In short: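 C3RL4 cells were seeded overnight at 37 C, then treated with compounds plus 1 uM (final) retinol for 6 h at 37 C. Viability was read as ATP by CellTiter-Glo luminescence after 30 min at room temperature.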

[4] = qHTS assay to identify small molecule antagonists of the retinoic acid receptor (RAR) signaling pathway (AID 1159552; further: nearly all actives have a fitted effect of over 50% in size)
In short: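 Quantitative HTS in C3RL4 RARE-luciferase reporter cells. Compounds were added with 1 uM (final) retinol; luminescence was read after 6 hr.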

[5] = qHTS assay to identify small molecule agonists of the retinoic acid receptor (RAR) signaling pathway (AID 1159553)
In short: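 C3RL4 cells carrying a RARE luciferase reporter were plated overnight at 37 C, then exposed to compounds in DMSO for 6 hr at 37 C and 5% CO2. Luminescence was read 30 min after luciferase reagent addition at room temperature.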

[6] = qHTS assay to identify small molecule antagonists of the estrogen related receptor (ERR) signaling pathway from Tox21 library - cell viability counter screen (AID 1224834); further: nearly all actives have a fitted effect of over 30% in size
In short: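 ERR reporter cells were plated 6 h before compound addition, then exposed to test compounds in DMSO for 17.5 h at 37 C. Viability was read as CellTiter-Fluor fluorescence after a 30-minute incubation at 37 C.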

[7] = target: Luciferin 4-monooxygenase (Photinus pyralis) (UniProt P08659); assay: qHTS assay to identify small molecule inhibitors of firefly luciferase (AID 1224835); further: series mostly up to about 120 µM; nearly all actives have a fitted effect of over 25% in size
Chain of Luciferin 4-monooxygenase (Photinus pyralis) (P08659 whole entry, looked up): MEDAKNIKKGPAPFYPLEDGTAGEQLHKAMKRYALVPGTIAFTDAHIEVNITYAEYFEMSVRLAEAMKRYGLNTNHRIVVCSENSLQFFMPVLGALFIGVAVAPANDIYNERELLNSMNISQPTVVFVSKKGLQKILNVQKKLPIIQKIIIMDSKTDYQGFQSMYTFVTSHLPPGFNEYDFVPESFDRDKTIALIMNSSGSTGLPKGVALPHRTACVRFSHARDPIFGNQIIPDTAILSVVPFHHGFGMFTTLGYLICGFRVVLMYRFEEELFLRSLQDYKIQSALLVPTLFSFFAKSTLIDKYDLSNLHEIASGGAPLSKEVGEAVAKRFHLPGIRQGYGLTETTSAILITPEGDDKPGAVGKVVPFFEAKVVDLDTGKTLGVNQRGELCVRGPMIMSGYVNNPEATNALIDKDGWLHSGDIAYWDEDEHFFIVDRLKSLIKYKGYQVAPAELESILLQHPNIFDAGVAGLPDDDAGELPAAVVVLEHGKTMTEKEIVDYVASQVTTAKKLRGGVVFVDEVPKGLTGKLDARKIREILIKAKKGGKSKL
In short: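 Quantitative HTS format; KM concentrations of both substrates. Purified P. pyralis FLuc activity quantified from luminescence images.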

[8] = qHTS assay to identify small molecule agonists of the constitutive androstane receptor (CAR) signaling pathway - cell viability counter screen (AID 1224836); further: series mostly up to about 92 µM; nearly all actives have a fitted effect of over 45% in size
In short: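 Counter screen multiplexed with the CAR reporter readout: HepG2 cells co-transfected with hCAR and the CYP2B6-2.2kb construct receive a 15-concentration compound series and 0.75 uM PK11195 (final), then CellTiter-Fluor fluorescence is read after 23 h.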

[9] = qHTS assay to identify small molecule antagonists of the constitutive androstane receptor (CAR) signaling pathway - cell viability counter screen (AID 1224837); further: series mostly up to about 92 µM; nearly all actives have a fitted effect of over 45% in size
In short: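 HepG2 cells stably expressing hCAR and a CYP2B6-2.2kb reporter were plated and pre-incubated 4 hr at 37 C/5% CO2, then given compounds at 15 concentrations plus 50 nM CITCO (final). After 23 hr, viability was read by CellTiter-Fluor fluorescence.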

[10] = target: Nuclear receptor subfamily 1 group I member 3 (Homo sapiens) (UniProt Q14994); assay: qHTS assay to identify small molecule antagonists of the constitutive androstane receptor (CAR) signaling pathway (AID 1224838); further: nearly all actives have a fitted effect of over 40% in size
Chain of Nuclear receptor subfamily 1 group I member 3 (Homo sapiens) (Q14994 whole entry, looked up): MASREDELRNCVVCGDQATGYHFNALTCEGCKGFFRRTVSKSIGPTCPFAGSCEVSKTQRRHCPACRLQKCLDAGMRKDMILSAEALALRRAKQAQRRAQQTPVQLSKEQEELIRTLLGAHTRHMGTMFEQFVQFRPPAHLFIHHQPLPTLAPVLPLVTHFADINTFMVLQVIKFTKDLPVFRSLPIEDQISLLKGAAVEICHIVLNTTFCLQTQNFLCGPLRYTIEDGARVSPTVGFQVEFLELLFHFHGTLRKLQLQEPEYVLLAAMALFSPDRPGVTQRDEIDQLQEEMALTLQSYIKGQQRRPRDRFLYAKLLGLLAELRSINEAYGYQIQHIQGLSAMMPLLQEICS
In short: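 HepG2 cells stably co-transfected with hCAR and a CYP2B6-2.2kb luciferase reporter were seeded 4 h before compound addition at 15 concentrations. Cells were stimulated with 50 nM CITCO (final) for 24 h at 37 C; luciferase luminescence was then read.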

[11] = target: Nuclear receptor subfamily 1 group I member 3 (Homo sapiens) (UniProt Q14994); assay: qHTS assay to identify small molecule agonists of the constitutive androstane receptor (CAR) signaling pathway (AID 1224839); further: nearly all actives have a fitted effect of over 15% in size; further: potency means the concentration at half of the fitted maximal effect; on activation: series mostly up to about 92 µM
In short: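 A 15-concentration quantitative screen uses HepG2 cells co-transfected stably with human CAR and CYP2B6-2.2kb reporter. Treatment lasts 24 h with 0.75 uM PK11195 final present; ONE-Glo luminescence is the signal.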

[12] = qHTS assay to identify small molecule antagonists of the estrogen related receptor signaling pathway with the pleiotropic PPARgamma coactivator (PGC) from Tox21 10K library - cell viability counter screen (AID 1224840; active means well fitted cell-killing curve with a large enough effect in the repeat runs, not every such curve was filed as active; further: nearly all actives have a fitted effect of over 40% in size)
In short: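 PGC/ERR cells were seeded at 2,000 cells/well and left 6 hours at 37 C/5% CO2 before pin-tool addition of compounds in DMSO. After 17.5 hours at 37 C, CellTiter-Fluor was added and fluorescence read 30 minutes later.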

[13] = qHTS assay to identify small molecule antagonists of the estrogen related receptor signaling pathway with the pleiotropic PPARgamma coactivator (PGC) from Tox21 10K library (AID 1224841; call rule not given here; further: series mostly up to about 92 µM; actives are mostly falling curves and most rising ones were filed inactive; nearly all actives have a fitted effect of over 50% in size)
In short: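 PGC/ERR reporter cells were seeded at 2,000 cells/well and held 6 hours at 37 C/5% CO2 before pin-tool addition of compounds in DMSO. After 18 hours at 37 C, One-Glo was added and luminescence read after 30 minutes at room temperature.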

[14] = qHTS assay to identify small molecule agonists of the estrogen related receptor signaling pathway with the pleiotropic PPARgamma coactivator (PGC) from Tox21 10K library (AID 1224842); further: nearly all actives have a fitted effect of over 15% in size
In short: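 PGC/ERR reporter cells (NTP line) were seeded 2,000 per well, rested 6 h at 37 C/5% CO2, then pin-dosed with compounds in DMSO for 18 h at 37 C; luciferase read by One-Glo luminescence after 30 min at room temperature.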

[15] = qHTS assay to identify small molecule antagonists of the estrogen related receptor (ERR) signaling pathway - cell viability counter screen (AID 1224818);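 further: series mostly up to about 46 µM; viability measured after 17.5 h of compound exposure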
In short: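 ERR reporter cells plated 6 h at 37 C/5% CO2, then compounds in DMSO pin-transferred and incubated 17.5 h at 37 C. Viability read as CellTiter-Fluor fluorescence after 30 min at 37 C.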

[16] = qHTS assay to identify small molecule antagonists of the estrogen related receptor signaling pathway with the pleiotropic PPARgamma coactivator (PGC) cell viability counter screen (AID 1224822; further: series mostly up to about 46 µM)
In short: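 PGC/ERR cells were seeded at 2,000 cells/well, rested 6 h at 37 C/5% CO2, then given compounds in DMSO by pin tool and incubated 17.5 h at 37 C. Viability came from CellTiter-Fluor fluorescence after 30 min.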
On the % scale 0 is the no-effect control and ±100 the full control effect.

COC(C)(C)CCCC(C)CC=O (centres undefined)
inactive: Potency [1] | Potency [2] | outcome [3] | Potency [4] | Potency [5] | Potency [6] | Potency [7] | Potency [8] | Potency [9] | Potency [10] | Potency [11] | Potency [12] | Potency [13] | outcome [14]

O=C(O)c1ccccc1OP(=O)(O)O
inactive: Potency [1] | Potency [2] | outcome [3] | Potency [4] | Potency [5] | Potency [6] | Potency [7] | Potency [8] | Potency [9] | Potency [10] | Potency [11] | Potency [12] | Potency [13] | outcome [14]

CCN1CCC[C@H]1CNC(=O)c1c(O)c(Cl)cc(Cl)c1OC
inactive: Potency [1] | Potency [2] | outcome [3] | Potency [4] | Potency [5] | outcome [15] | outcome [16] | Potency [7] | Potency [8] | Potency [9] | Potency [11] | Potency [12]

CC(=O)N(CC(O)CO)c1c(I)c(C(=O)NCCO)c(I)c(C(=O)NCC(O)CO)c1I (centres undefined)
inactive: Potency [1] | Potency [2] | outcome [3] | Potency [4] | Potency [5] | Potency [6] | Potency [7] | Potency [8] | Potency [9] | Potency [10] | Potency [11] | Potency [12] | Potency [13] | outcome [14]

CCCCOCCOCCOCc1cc2c(cc1CCC)OCO2
inactive: Potency [1] | Potency [2] | outcome [3] | Potency [4] | Potency [5] | outcome [15] | outcome [16] | Potency [8] | Potency [9] | Potency [10] | Potency [12]
active: Potency [11] 7.79 µM and 11.9 µM

CCCCCCOC(=O)CCCCC(=O)OCCCCCC
inactive: Potency [1] | Potency [2] | outcome [3] | Potency [4] | Potency [5] | Potency [6] | Potency [7] | Potency [8] | Potency [9] | Potency [10] | Potency [11] | Potency [12] | Potency [13] | outcome [14]

CCCc1cc(C(N)=S)ccn1
inactive: Potency [1] | Potency [2] | outcome [3] | Potency [4] | Potency [5] | Potency [6] | Potency [7] | Potency [8] | Potency [9] | Potency [10] | Potency [11] | Potency [12] | Potency [13] | outcome [14]

N[C@H](C(=O)O)c1ccc(O)cc1
inactive: Potency [1] | Potency [2] | activity change, negative = cytotoxicity [3] 1.22% [at 19 µM] | activity, negative = inhibition [4] -7.38% [at 19 µM] | Potency [5] | viability change, negative = cytotoxic [6] -0.517% [at 19 µM] | activity change, negative = inhibition [7] -0.257% [at 23.6 µM] | viability change, negative = cytotoxic [8] -1.44% [at 19 µM] | activity change, negative = cytotoxicity [9] 4.98% [at 19 µM] | activity, negative = inhibition [10] -5.61% [at 19 µM] | activation [11] -0.259% [at 19 µM] | viability change, negative = cytotoxic [12] -4.51% [at 19 µM] | activity, negative = inhibition [13] 1.15% [at 19 µM] | activation [14] 0.319% [at 19 µM]

O=C1CCCC(=O)C1
inactive: Potency [1] | Potency [2] | outcome [3] | Potency [4] | Potency [5] | Potency [6] | Potency [7] | Potency [8] | Potency [9] | Potency [10] | Potency [11] | Potency [12] | Potency [13] | outcome [14]

CC(C)(O)C#CC(C)(C)O
inactive: Potency [1] | Potency [2] | outcome [3] | Potency [4] | Potency [5] | Potency [6] | Potency [7] | Potency [8] | Potency [9] | Potency [10] | Potency [11] | Potency [12] | Potency [13] | outcome [14]

CCOC(=O)C(=O)OCC
inactive: Potency [1] | Potency [2] | outcome [3] | Potency [4] | Potency [5] | Potency [6] | Potency [7] | Potency [8] | Potency [9] | Potency [10] | Potency [11] | Potency [12] | Potency [13] | outcome [14]

CC(=O)Nc1ccc(S(N)(=O)=O)cc1
inactive: Potency [1] | Potency [2] | outcome [3] | Potency [4] | Potency [5] | Potency [6] | Potency [7] | Potency [8] | Potency [9] | Potency [10] | Potency [11] | Potency [12] | Potency [13] | outcome [14]

C=CCS(=O)(=O)O
inactive: Potency [1] | Potency [2] | outcome [3] | Potency [4] | Potency [5] | Potency [6] | Potency [7] | Potency [8] | Potency [9] | Potency [10] | Potency [11] | Potency [12] | Potency [13] | outcome [14]

CCCCCCCCCCCCN(CCCCCCCCCCCC)CCCCCCCCCCCC
inactive: Potency [1] | Potency [2] | outcome [3] | Potency [4] | Potency [5] | Potency [6] | Potency [7] | Potency [8] | Potency [9] | Potency [10] | Potency [11] | Potency [12] | Potency [13] | outcome [14]

CC/C=C\CC/C=C/CO
inactive: Potency [1] | Potency [2] | outcome [3] | Potency [4] | Potency [5] | Potency [6] | Potency [7] | Potency [8] | Potency [9] | Potency [10] | Potency [11] | Potency [12] | Potency [13] | outcome [14]

NC(=O)Nc1ccccc1
inactive: Potency [1] | Potency [2] | outcome [3] | Potency [4] | Potency [5] | Potency [6] | Potency [7] | Potency [8] | Potency [9] | Potency [10] | Potency [11] | Potency [12] | Potency [13] | outcome [14]

CN(C(=O)c1c(O)c2ccccc2n(C)c1=O)c1ccccc1
inactive: Potency [1] | Potency [2] | outcome [3] | Potency [4] | Potency [5] | Potency [6] | Potency [7] | Potency [8] | Potency [9] | Potency [10] | Potency [11] | Potency [12] | Potency [13] | outcome [14]
